According to PubChem BioAssay AID1159580 (chemical genetic matrix, 2015):
About 2,000 (36%) of roughly 5,500 compounds were called active. Another 18% or so got no clear call; they are omitted. The list shows a part of the results. Values without a mark were called inactive. No stated cut-off is given here; in the data, active means normalized growth mostly below about 0.91 (no sharp cut-off); inconclusive means no clear call, values can overlap the other calls; inactive means mostly above about 0.92.

Experiment: chemical genetic growth profiling, strain panel (AID 1159580);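 further: tested at 20 µM; growth read once vehicle control cultures reached saturation at 30 °C; 1 = growth at the plate median or of vehicle wells; lower values mean less growth of the strain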
Conditions: S. cerevisiae deletion strains, growth OD
[1] = locus YAR019C, strain CDC15, active compounds read low
[2] = locus YBL105C, strain PKC1, active compounds read low
[3] = locus YBR135W, strain CKS1, active compounds read low
[4] = locus YBR136W, strain MEC1, active compounds read low
[5] = locus YBR160W, strain CDC28, active compounds read low
[6] = locus YDL017W, strain CDC7, active compounds read low
[7] = locus YDL028C, strain MPS1, active compounds read low
[8] = locus YDL108W, strain KIN28, active compounds read low
[9] = locus YDL214C, strain PRR2, active compounds read low
[10] = locus YDR052C, strain DBF4, active compounds read low
[11] = locus YDR054C, strain cdc34, active compounds read low
[12] = locus YDR477W, strain SNF1, active compounds read low
[13] = locus YER123W, strain YCK3, active compounds read low
[14] = locus YER133W, strain GLC7, active compounds read low
[15] = locus YFL029C, strain CAK1, active compounds read low
[16] = locus YFR003C, strain YPI1, active compounds read low
[17] = locus YFR019W, strain FAB1, active compounds read low
[18] = locus YGR040W, strain KSS1, active compounds read low
[19] = locus YGR052W, strain FMP48, active compounds read low
[20] = locus YGR092W, strain DBF2, active compounds read low
[21] = locus YHR030C, strain SLT2, active compounds read low
[22] = locus YHR079C, strain IRE1, active compounds read low
[23] = locus YHR082C, strain KSP1, active compounds read low
[24] = locus YHR205W, strain SCH9, active compounds read low
[25] = locus YIL147C, strain SLN1, active compounds read low
[26] = locus YJL095W, strain BCK1, active compounds read low
[27] = locus YJL157C, strain FAR1, active compounds read low
[28] = locus YJR016C, strain ILV3, active compounds read low
[29] = locus YJR066W, strain TOR1 (second series), active compounds read low
[30] = locus YJR066W, strain TOR1, active compounds read low
[31] = locus YKL048C, strain ELM1, active compounds read low
[32] = locus YKL067W, strain YNK1, active compounds read low
[33] = locus YKL101W, strain HSL1, active compounds read low
[34] = locus YKL193C, strain SDS22, active compounds read low
[35] = locus YKL203C, strain TOR2, active compounds read low
[36] = locus YLR113W, strain HOG1, active compounds read low
[37] = locus YLR133W, strain CKI1, active compounds read low
[38] = locus YLR403W, strain SFP1, active compounds read low
[39] = locus YML070W, strain DAK1, active compounds read low
[40] = locus YMR001C, strain CDC5, active compounds read low
[41] = locus YMR205C, strain PFK2 (second series), active compounds read low
[42] = locus YMR277W, strain FCP1, active compounds read low
[43] = locus YNL006W, strain LST8, active compounds read low
[44] = locus YNL020C, strain ARK1, active compounds read low
[45] = locus YNL161W, strain CBK1, active compounds read low
[46] = locus YNL183C, strain NPR1, active compounds read low
[47] = locus YNL207W, strain RIO2, active compounds read low
[48] = locus YNL222W, strain SSU72, active compounds read low
[49] = locus YNL307C, strain MCK1 (second series), active compounds read low
[50] = locus YOL078W, strain AVO1, active compounds read low
[51] = locus YOL136C, strain PFK27, active compounds read low
[52] = locus YOR061W, strain CKA2, active compounds read low
[53] = locus YOR119C, strain RIO1, active compounds read low
[54] = locus YOR231W, strain MKK1, active compounds read low
[55] = locus YOR329C, strain SCD5, active compounds read low
[56] = locus YPL031C, strain PHO85, active compounds read low
[57] = locus YPL153C, strain RAD53, active compounds read low
[58] = locus YPL204W, strain HRR25, active compounds read low
[59] = locus YPL209C, strain IPL1, active compounds read low
[60] = locus YPL256C, strain CLN2, active compounds read low
[61] = locus YPR025C, strain CCL1, active compounds read low
[62] = locus YPR106W, strain ISR1, active compounds read low
[63] = locus YPR111W, strain DBF20, active compounds read low
[64] = strain NNK1, active compounds read low
[65] = strain TSCII, active compounds read low

N#Cc1c2ccccc2nc2ccccc12
normalized growth [1]: 0.818 (active)
normalized growth [2]: 0.834 (active)
normalized growth [3]: 0.808 (active)
normalized growth [4]: 0.827 (active)
normalized growth [5]: 0.823 (active)
normalized growth [6]: 0.834 (active)
normalized growth [7]: 0.825 (active)
normalized growth (locus YDL101C, strain DUN1, active compounds read low): 0.832 (active)
normalized growth [8]: 0.826 (active)
normalized growth (locus YDL132W, strain cdc53, active compounds read low): 0.885
normalized growth [9]: 0.743
normalized growth [10]: 0.829 (active)
normalized growth [11]: 0.781 (active)
normalized growth (locus YDR226W, strain ADK1, active compounds read low): 0.825 (active)
normalized growth [12]: 0.678 (active)
normalized growth [13]: 0.678
normalized growth [14]: 0.717 (active)
normalized growth (locus YFL009W, strain cdc4, active compounds read low): 0.813 (active)
normalized growth [15]: 0.813 (active)
normalized growth [16]: 0.831 (active)
normalized growth [17]: 0.844
normalized growth (locus YFR028C, strain CDC14, active compounds read low): 0.832 (active)
normalized growth [18]: 0.716
normalized growth [19]: 0.736
normalized growth [20]: 0.196 (active)
normalized growth [21]: 0.693 (active)
normalized growth [22]: 0.599
normalized growth [23]: 0.72
normalized growth [24]: 0.807
normalized growth [25]: 0.822 (active)
normalized growth [26]: 0.561
normalized growth (locus YJL128C, strain PBS2, active compounds read low): 0.87
normalized growth [27]: 0.675 (active)
normalized growth [28]: 0.816 (active)
normalized growth [29]: 0.728
normalized growth [30]: 0.615
normalized growth [31]: 0.746 (active)
normalized growth [32]: 0.744
normalized growth [33]: 0.761
normalized growth [34]: 0.803 (active)
normalized growth [35]: 0.693 (active)
normalized growth [36]: 0.638 (active)
normalized growth [37]: 0.737
normalized growth [38]: 0.605 (active)
normalized growth [39]: 0.726
normalized growth [40]: 0.818 (active)
normalized growth [41]: 0.761
normalized growth [42]: 0.817 (active)
normalized growth [43]: 0.829 (active)
normalized growth [44]: 0.717
normalized growth [45]: 0.823 (active)
normalized growth [46]: 0.584
normalized growth [47]: 0.822 (active)
normalized growth [48]: 0.825 (active)
normalized growth [49]: 0.649
normalized growth [50]: 0.803 (active)
normalized growth [51]: 0.742
normalized growth [52]: 0.677 (active)
normalized growth [53]: 0.749
normalized growth [54]: 0.587
normalized growth [55]: 0.829 (active)
normalized growth [56]: 0.616 (active)
normalized growth [57]: 0.659 (active)
normalized growth [58]: 0.693
normalized growth [59]: 0.833 (active)
normalized growth [60]: 0.708 (active)
normalized growth [61]: 0.82 (active)
normalized growth [62]: 0.862 (active)
normalized growth [63]: 0.843 (active)
normalized growth [64]: 0.846 (active)
normalized growth [65]: 0.811 (active)

COc1ccc2nc3ccccc3c(N)c2c1
normalized growth [1]: 0.6 (active)
normalized growth [2]: 0.592 (active)
normalized growth [3]: 0.722 (active)
normalized growth [4]: 0.657 (active)
normalized growth [5]: 0.661 (active)
normalized growth [6]: 0.636 (active)
normalized growth [7]: 0.679 (active)
normalized growth [8]: 0.737 (active)
normalized growth [9]: 0.203 (active)
normalized growth [10]: 0.701 (active)
normalized growth [11]: 0.625 (active)
normalized growth [12]: 0.198 (active)
normalized growth [13]: 0.195 (active)
normalized growth [14]: 0.215 (active)
normalized growth [15]: 0.579 (active)
normalized growth [16]: 0.652 (active)
normalized growth [17]: 0.208 (active)
normalized growth [18]: 0.21 (active)
normalized growth [19]: 0.235 (active)
normalized growth [20]: 0.227 (active)
normalized growth [21]: 0.188 (active)
normalized growth [22]: 0.206 (active)
normalized growth [23]: 0.27 (active)
normalized growth [24]: 0.151 (active)
normalized growth [25]: 0.63 (active)
normalized growth [26]: 0.227 (active)
normalized growth [27]: 0.176 (active)
normalized growth [28]: 0.699 (active)
normalized growth [29]: 0.246 (active)
normalized growth [30]: 0.233 (active)
normalized growth [31]: 0.264 (active)
normalized growth [32]: 0.19 (active)
normalized growth [33]: 0.193 (active)
normalized growth [34]: 0.659 (active)
normalized growth [35]: 0.204 (active)
normalized growth [36]: 0.257 (active)
normalized growth [37]: 0.199 (active)
normalized growth [38]: 0.11 (active)
normalized growth [39]: 0.207 (active)
normalized growth [40]: 0.667 (active)
normalized growth [41]: 0.258 (active)
normalized growth [42]: 0.648 (active)
normalized growth [43]: 0.611 (active)
normalized growth [44]: 0.196 (active)
normalized growth [45]: 0.525 (active)
normalized growth [46]: 0.283 (active)
normalized growth [47]: 0.645 (active)
normalized growth [48]: 0.638 (active)
normalized growth [49]: 0.202 (active)
normalized growth [50]: 0.689 (active)
normalized growth [51]: 0.205 (active)
normalized growth [52]: 0.186 (active)
normalized growth [53]: 0.221 (active)
normalized growth [54]: 0.225 (active)
normalized growth [55]: 0.607 (active)
normalized growth [56]: 0.214 (active)
normalized growth [57]: 0.216 (active)
normalized growth [58]: 0.198 (active)
normalized growth [59]: 0.624 (active)
normalized growth [60]: 0.252 (active)
normalized growth [61]: 0.637 (active)
normalized growth [62]: 0.679 (active)
normalized growth [63]: 1
normalized growth [64]: 0.537 (active)
normalized growth [65]: 0.58 (active)
